Measured values published in PubChem BioAssay (NCI).
The panel holds about 79,000 compounds, 15% with a hit somewhere; the sample as a whole holds those more often. Activity calls are given as the source filed them. Rule as the data show it: active = growth inhibition above about 70%; inactive = the rest.

Experiment: NCI Yeast Anticancer Drug Screen. Data for the wt2 strain (AID 169);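 also: 0% = growth of vehicle-treated yeast cultures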
Conditions: S. cerevisiae wt2 strain growth inhibition, active compounds read high
Protocol: Growth inhibition of yeast strains with defined genetic alterations is measured as a screen for potential anti-cancer activity. Selected strains with alterations in DNA damage repair or cell cycle control were exposed to compounds and growth inhibition was measured relative to vehicle treated controls. The strain used in this assay is wt2

Measured: growth inhibition

CSc1nnc(SC)nn1
active: at 100.0 µM 99%
inactive: at 1.2 µM 9% | at 3.7 µM 5% | at 11.0 µM 3% | at 33.0 µM 38%

COc1ccc(/C=C2\NC(=S)N(/C=C3\C(=O)Oc4ccccc4C3=O)C2=O)cc1
inactive: at 1.2 µM -6% | at 3.7 µM -1% | at 11.0 µM -1% | at 33.0 µM 5% | at 100.0 µM 27%

CCCCCOC(=S)SC(=O)OCC
active: at 100.0 µM 90%
inactive: at 1.2 µM -4% | at 3.7 µM 6% | at 11.0 µM 4% | at 33.0 µM 39%

NC1CCCCC1N.Nc1c(N=Nc2ccc(-c3ccc(N=Nc4cc(S(=O)(=O)[O-])c5ccccc5c4N)cc3)cc2)cc(S(=O)(=O)[O-])c2ccccc12.[OH3+].[OH3+].[Pt+4]
inactive: at 1.2 µM -1% | at 3.7 µM 10%
active: at 11.0 µM 86% | at 33.0 µM 90% | at 100.0 µM 70%

Nc1ncnc2c1ncn2C1OC(CO)CC1O (stereo not given)
active: at 100.0 µM 91%
inactive: at 1.2 µM -7% | at 3.7 µM -3% | at 11.0 µM 13% | at 33.0 µM 66%

CC[N+](CC)(CC)c1ccccc1
inactive: at 1.2 µM -23% | at 3.7 µM -32% | at 11.0 µM -32% | at 33.0 µM -23% | at 100.0 µM -30%

O=C(CSC(=S)N1CCCCC1)Nc1nc2c(s1)CCCC2
active: at 100.0 µM 88%
inactive: at 1.2 µM -7% | at 3.7 µM -3% | at 11.0 µM -2% | at 33.0 µM 22%

CCCCOCn1c(=O)[nH]c(=O)c2cc(Br)ccc21
inactive: at 1.2 µM -21% | at 3.7 µM -20% | at 11.0 µM -21% | at 33.0 µM -19% | at 100.0 µM 0%
